From PubChem BioAssay
Shown are actives, neighbours in structure and some others; about 4.7% of the full set was active somewhere.
tim10-1 inh – growth inhibitors of tim10-1 mutant yeast, primary screen, luminescence, uHTS; S. cerevisiae tim10-1 ts strain growth, BacTiter-Glo, 24 h; AID 463190, 2010; inhibition, % at 20 µM; 2.2% of 330,000 active;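 active means inhibition of at least 40%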;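 further: mutant grown at 25 °C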
PfHsp90 yeast 2 – growth inhibition of PfHsp90-expressing yeast, primary screen, antimalarial PfHsp90 inhibitor project, S. cerevisiae, BacTiter-Glo luminescence, single point, set 2 | BacTiter-Glo ATP, 48 h; yeast lacking PDR1 and PDR3 efflux regulators | inhibition, % at 9.4 µM | 0.32% of 310,000 active | AID 504621, 2011;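 active means every replicate shows inhibition above about 80%, whatever the replicate mean, limit read from the data; inconclusive means mean inhibition reaches the set limit but some replicate falls short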
TIM10 inh – growth inhibitors of isogenic TIM10 control yeast, primary screen, counter-screen for tim10-1 yeast inhibitor project, luminescence, uHTS; S. cerevisiae TIM10 strain growth, BacTiter-Glo luminescence, 24 h; inhibition, % at 10 µM; 1.4% of 330,000 active; AID 463195, 2010;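 active means inhibition of 40% or more at the single tested concentration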;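 further: wild-type TIM10 isogenic control strain grown at permissive 25 °C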
SKKanGAS inh – S. pyogenes SKKanGAS growth inhibitors in kanamycin, primary screen, streptokinase expression inhibitor project, SKKanGAS strain, BacTiter-Glo luminescence. 6 h. inhibition, % at 7.5 µM. 1.3% of 300,000 active;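 active means mean replicate score, as percent of positive control median, at least 50; inconclusive means mean below 50 but one replicate at or above 50; inactive means mean and every replicate below 50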;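 further: strain carries kanamycin resistance gene driven by streptokinase promoter and grows in 40 µg/ml kanamycin; loss of luminescence reflects streptokinase promoter inhibition or plain growth inhibition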
Calb FLC – C. albicans growth inhibition with fluconazole, primary screen, CaCi-2 strain, Alamar Blue fluorescence. C. albicans CaCi-2 (fluconazole-resistant clinical isolate) + fluconazole, 48 h. 0.57% of 300,000 active. growth inhibition, % (concentration not given with the values). AID 1979, 2009;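 active means growth inhibition above about 58% in most replicates, limit read from the data, passing the limit was not always enough; inconclusive means exactly half the replicates above a set limit; inactive means most replicates below a set limit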;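 further: all wells also contain fluconazole at 8 µg/ml as a sub-toxic cotreatment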
tim23-1 inh – growth inhibitors of tim23-1 mutant yeast, primary screen, luminescence, uHTS; inhibition, % at 20 µM; AID 463212, 2010; S. cerevisiae tim23-1 growth, BacTiter-Glo luminescence, 24 h; 1.3% of 330,000 active;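 active means growth inhibition of the mutant yeast at or above 50%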;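 further: temperature-sensitive mutant grown at 25 °C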
tim10-1 conf – growth inhibitors of tim10-1 mutant yeast, confirmation, single concentration, luminescence, S. cerevisiae | shares compounds with tim10-1 inh | S. cerevisiae tim10-1 ts strain growth, BacTiter-Glo, 24 h | inhibition, % at 20 µM | 56% of 7,400 active | AID 463213, 2010;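 active means inhibition of yeast growth at or above a set limit in either of two repeat tests at 20 µM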;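 further: tim10-1 mutant grown at permissive 25 °C to find synthetic lethal compounds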
TIM10 conf – growth inhibitors of wild-type TIM10 yeast, confirmation, counter-screen for tim10-1 synthetic lethality project, single concentration, luminescence, S. cerevisiae; shares compounds with TIM10 inh; S. cerevisiae tim10 strain growth, BacTiter-Glo luminescence, 24 h; inhibition, % at 10 µM; 63% of 4,600 active;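 active means inhibition of yeast growth at or above a set limit in either of two replicates at 10 µM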; further: this counterscreen used the strain with wild-type TIM10
tim23-1 confirm – tim23-1 mutant yeast growth inhibitors, confirmation, luminescence, single concentration. shares compounds with tim23-1 inh. S. cerevisiae tim23-1 growth, BacTiter-Glo luminescence, 24 h. inhibition, % at 20 µM. 83% of 4,400 active. AID 463218, 2010;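 active means inhibition above about 39% in either of two replicate wells at 20 µM, limit read from the data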;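 further: temperature-sensitive tim23-1 mutant grown at 25 °C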
Hits are given with their value.

Screening C/C(=N\NC(=O)Cc1ccccc1)c1ccc(Br)s1 returned tim10-1 inh inactive, PfHsp90 yeast 2 inactive, TIM10 inh inactive, SKKanGAS inh inactive, Calb FLC inactive and tim23-1 inh inactive.
`Cc1ccc2nc(-c3ccccc3N)[nH]c2c1` gave tim10-1 inh inactive, PfHsp90 yeast 2 inactive, TIM10 inh 44, SKKanGAS inh inactive, Calb FLC inactive, tim23-1 inh 67, TIM10 conf inactive and tim23-1 confirm inactive.
Screening Cc1ccc(NC(=O)CSc2nnc(NC(=O)C(C)C)s2)c(C)c1 returned tim10-1 inh inactive, PfHsp90 yeast 2 inactive, TIM10 inh inactive, SKKanGAS inh inactive, Calb FLC inactive and tim23-1 inh inactive.
Screening Cc1cccc(C(=O)C2CCN(S(=O)(=O)c3cccc(C(=O)O)c3)CC2)c1 returned tim10-1 inh inactive, PfHsp90 yeast 2 inactive, TIM10 inh inactive, SKKanGAS inh inactive, Calb FLC inactive and tim23-1 inh inactive.
COc1ccccc1N1CCN(C(=O)/C=C/c2c(Cl)nc3ccccn23)CC1 was read as tim10-1 inh 59, PfHsp90 yeast 2 inactive, TIM10 inh 42, SKKanGAS inh 69, Calb FLC inactive, tim23-1 inh inactive, tim10-1 conf 51 and TIM10 conf 36.
`Cc1ccc(Nc2nc(-c3cccnc3)cs2)cc1Cl` gave tim10-1 inh inactive, PfHsp90 yeast 2 inactive, TIM10 inh inactive, SKKanGAS inh inactive, Calb FLC inactive and tim23-1 inh inactive.
`Cc1cc(Nc2ccccc2)nc(-c2ccccc2O)n1` gave tim10-1 inh 63, PfHsp90 yeast 2 inactive, TIM10 inh 56, SKKanGAS inh inactive, Calb FLC inactive, tim23-1 inh 65, tim10-1 conf 55, TIM10 conf 66 and tim23-1 confirm 68.
COCCCNc1nc2ccccc2nc1NS(=O)(=O)c1cc(Cl)ccc1Cl was read as tim10-1 inh inactive, PfHsp90 yeast 2 inactive, TIM10 inh inactive, SKKanGAS inh inactive, Calb FLC inactive and tim23-1 inh inactive.
Screening CC1CC(C)CN(CCCNC(=O)Cn2cccc2C(=O)c2ccccc2)C1 (stereo not drawn) returned tim10-1 inh inactive, PfHsp90 yeast 2 inactive, TIM10 inh inactive, SKKanGAS inh inactive, Calb FLC inactive and tim23-1 inh inactive.
`CC(=O)c1ccc(-c2ccccc2[C@H]2[C@H]3C=CC[C@@H](C)[C@@H]3C(=O)N2Cc2ccccc2)cc1` gave tim10-1 inh 45.0, TIM10 inh 42.9, SKKanGAS inh inactive, Calb FLC inactive, tim23-1 inh inactive, tim10-1 conf 30.3 and TIM10 conf inactive.
`CC1CCN(CC(=O)Nc2ccc(N3CCCCCC3)cc2)CC1` gave tim10-1 inh inactive, PfHsp90 yeast 2 inactive, TIM10 inh inactive, SKKanGAS inh inactive, Calb FLC inactive and tim23-1 inh inactive.
Clc1cc(Br)ccc1NCc1cccnc1 was read as tim10-1 inh inactive, PfHsp90 yeast 2 inactive, TIM10 inh inactive, SKKanGAS inh inactive, Calb FLC inactive and tim23-1 inh inactive.
NNc1nc(-c2ccccc2)nc(-c2ccccc2)c1Br was read as tim10-1 inh 46, PfHsp90 yeast 2 inactive, TIM10 inh 42, SKKanGAS inh inactive, Calb FLC inactive, tim23-1 inh 57, tim10-1 conf 33, TIM10 conf inactive and tim23-1 confirm 46.
Screening COc1ccccc1N1CCN(Cc2cc(Br)c(O)c3ncccc23)CC1 returned tim10-1 inh 54, PfHsp90 yeast 2 inactive, TIM10 inh inactive, SKKanGAS inh 82, Calb FLC 88, tim23-1 inh 68, tim10-1 conf inactive and tim23-1 confirm 57.
For COc1ccc(S(=O)(=O)N(Cc2ccco2)Cc2cc3ccccc3[nH]c2=O)cc1 the results were tim10-1 inh inactive, PfHsp90 yeast 2 inactive, TIM10 inh inactive, SKKanGAS inh inactive, Calb FLC inactive and tim23-1 inh inactive.
CCn1c(C)nc2cc(C(=O)NNC(=S)Nc3ccc(C)cc3)ccc21 was read as tim10-1 inh inactive, PfHsp90 yeast 2 inactive, TIM10 inh inactive, SKKanGAS inh inactive, Calb FLC inactive and tim23-1 inh inactive.
For Cc1ccc2nc(-c3ccc(NS(=O)(=O)c4ccccc4)cc3)sc2c1 the results were tim10-1 inh inactive, PfHsp90 yeast 2 inactive, TIM10 inh inactive, SKKanGAS inh inactive, Calb FLC inactive and tim23-1 inh inactive.
Cc1ccc(/C(N)=N/OC(=O)/C=C/c2ccccc2)cc1 was read as tim10-1 inh 60, PfHsp90 yeast 2 inactive, TIM10 inh 72, SKKanGAS inh inactive, Calb FLC inactive, tim23-1 inh 67, tim10-1 conf 47, TIM10 conf 78 and tim23-1 confirm 77.
Cc1ccnc(NC(=O)c2ccc([N+](=O)[O-])o2)c1 was read as tim10-1 inh 64.4, PfHsp90 yeast 2 inactive, TIM10 inh 54.6, SKKanGAS inh inactive, Calb FLC inactive, tim23-1 inh 60.7, tim10-1 conf 59.2, TIM10 conf inactive and tim23-1 confirm 75.8.
For COc1ccc(/C(N)=N/OC(=O)/C=C/c2ccccc2)cc1 the results were tim10-1 inh 62, PfHsp90 yeast 2 inactive, TIM10 inh 61, SKKanGAS inh inactive, Calb FLC inactive, tim23-1 inh 80, tim10-1 conf 41, TIM10 conf 68 and tim23-1 confirm 72.
Screening Cc1ccc(C)c(NC(=O)CN(C)C(=O)c2nn(C)c(=O)c3ccccc23)c1 returned tim10-1 inh inactive, PfHsp90 yeast 2 inactive, TIM10 inh inactive, SKKanGAS inh inactive, Calb FLC inactive and tim23-1 inh inactive.
O=C(Nc1csc([N+](=O)[O-])c1)Nc1ccccc1Cl was read as tim10-1 inh 51, PfHsp90 yeast 2 inactive, TIM10 inh 54, SKKanGAS inh inactive, Calb FLC inactive, tim23-1 inh 66, tim10-1 conf 49, TIM10 conf 67 and tim23-1 confirm 56.
Cc1cc2c(NCc3ccccc3)ncnc2s1 was read as tim10-1 inh inactive, PfHsp90 yeast 2 inactive, TIM10 inh inactive, SKKanGAS inh inactive, Calb FLC inactive and tim23-1 inh inactive.
